PubChem BioAssay
Several values for one entry are separate records, joined by “and”; a condition that tells them apart may be missing. Identical values can stand only once. Activity calls are given as the source filed them.

Experiments:
[1] = E. coli DRC41 culture turbidity changes, primary screen, E. coli filamentation inducer project, strain DRC41, OD650, 48 h (AID 1152);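 note: E. coli MC1000 strain DRC41 lacking acrAB efflux pump and sulA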; details: E. coli DRC41 (acrAB sulA), higher = more signal, called active from +8 up or from −8 down
[2] = small-molecule binders of probe aLefty1, primary screen, biochemical, small-molecule microarray, 635/667 nm fluorescence (AID 1153); details: higher = more signal;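 note: score merges spot fluorescence with signal-to-noise ratio from the scanned slide images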
[3] = PSAC antagonists in infected red cells, primary screen, cell-based, P. falciparum Indochina, OD700, 1 h (AID 1154); details: P. falciparum Indochina infected RBC osmotic lysis, higher = more signal, called active from +8 up or from −8 down
[4] = PSAC antagonists in infected red cells, primary screen, cell-based, P. falciparum Indochina, OD700, 2 h (AID 1155);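 note: lysis reports solute entry through the parasite surface anion channel PSAC; channel blockers reduce lysis of infected cells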; details: P. falciparum Indochina infected erythrocytes, osmotic lysis OD700; higher = more signal, called active from +8 up or from −8 down
[5] = osmotic lysis modulators in infected erythrocytes, primary screen, PSAC antagonist project, cell-based, P. falciparum Indochina, OD700, 3 h (AID 1156); details: higher = more signal, called active from +8 up or from −8 down
[6] = PSAC antagonists in infected red cells, primary screen, cell-based, P. falciparum Indochina, OD700, 18 h (AID 1157); details: P. falciparum Indochina infected erythrocytes, osmotic lysis OD700, 18 h; higher = more signal, called active from +8 up or from −8 down
[7] = modulators of S6 phosphorylation in cells, primary screen, cell-based, A549, cytoblot, luminescence, serum-stimulated (AID 1158); details: A549 phospho-S6 cytoblot, 5 h, higher = more signal;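 note: serum-stimulated A549 lung adenocarcinoma cells; signal is phosphorylated S6 detected by cytoblot immunostaining with HRP secondary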
[8] = biological target: NADPH oxidase 2 (Homo sapiens) (UniProt P04839); experiment: NOX2-dependent H2O2 signal modulators, primary screen, NOX inhibitor project, cell-based, HEK293-NOX2, PMA-stimulated, Amplex Red fluorescence (AID 1159); details: 45 min, higher = more signal, called active from +8 up or from −8 down; note: test concentration not given here
Chain of NADPH oxidase 2 (Homo sapiens) (P04839 whole entry, looked up): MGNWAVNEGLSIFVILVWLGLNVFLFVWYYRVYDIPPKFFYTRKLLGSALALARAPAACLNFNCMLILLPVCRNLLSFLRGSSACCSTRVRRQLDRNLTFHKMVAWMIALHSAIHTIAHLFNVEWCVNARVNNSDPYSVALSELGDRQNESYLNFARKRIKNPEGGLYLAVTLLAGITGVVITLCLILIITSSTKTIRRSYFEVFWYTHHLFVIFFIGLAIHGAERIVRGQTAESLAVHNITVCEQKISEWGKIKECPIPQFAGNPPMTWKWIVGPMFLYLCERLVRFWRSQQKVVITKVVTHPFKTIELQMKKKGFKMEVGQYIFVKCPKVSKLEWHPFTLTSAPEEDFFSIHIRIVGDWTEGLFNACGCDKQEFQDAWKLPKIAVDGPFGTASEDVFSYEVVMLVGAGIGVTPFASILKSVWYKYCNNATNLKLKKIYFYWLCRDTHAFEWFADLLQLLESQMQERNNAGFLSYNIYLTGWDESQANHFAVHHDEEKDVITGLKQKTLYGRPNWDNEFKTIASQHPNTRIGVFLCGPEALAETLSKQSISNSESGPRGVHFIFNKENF

[9] = biological target: NADPH oxidase 4 (Homo sapiens) (UniProt Q9NPH5); experiment: NOX4-dependent H2O2 signal modulators, primary screen, NOX inhibitor project, cell-based, HEK293-NOX4, tetracycline-induced, Amplex Red fluorescence (AID 1160); details: 45 min, higher = more signal, called active from +8 up or from −8 down
Chain of NADPH oxidase 4 (Homo sapiens) (Q9NPH5 whole entry, looked up): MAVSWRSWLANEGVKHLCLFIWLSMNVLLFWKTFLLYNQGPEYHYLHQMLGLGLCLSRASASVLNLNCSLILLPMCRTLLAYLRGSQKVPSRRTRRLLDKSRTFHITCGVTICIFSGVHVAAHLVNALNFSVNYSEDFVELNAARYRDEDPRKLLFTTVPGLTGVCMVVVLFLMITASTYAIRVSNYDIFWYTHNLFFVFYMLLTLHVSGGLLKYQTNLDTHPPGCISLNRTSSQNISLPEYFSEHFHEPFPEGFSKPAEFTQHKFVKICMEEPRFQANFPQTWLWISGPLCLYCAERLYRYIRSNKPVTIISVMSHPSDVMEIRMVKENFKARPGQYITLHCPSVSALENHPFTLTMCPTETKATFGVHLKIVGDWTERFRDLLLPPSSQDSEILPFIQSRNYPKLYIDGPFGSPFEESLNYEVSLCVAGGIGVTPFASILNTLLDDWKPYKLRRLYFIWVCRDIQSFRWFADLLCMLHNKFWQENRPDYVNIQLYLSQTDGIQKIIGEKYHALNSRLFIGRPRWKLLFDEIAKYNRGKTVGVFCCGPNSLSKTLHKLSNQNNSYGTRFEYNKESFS

[10] = biological target: NADPH oxidase 5 (Homo sapiens) (UniProt Q96PH1); experiment: NOX5-dependent H2O2 signal modulators, primary screen, NOX inhibitor project, cell-based, HEK293-NOX5, Amplex Red fluorescence (AID 1161); details: HEK293-NOX5, ionomycin, 45 min, higher = more signal
Chain of NADPH oxidase 5 (Homo sapiens) (Q96PH1 whole entry, looked up): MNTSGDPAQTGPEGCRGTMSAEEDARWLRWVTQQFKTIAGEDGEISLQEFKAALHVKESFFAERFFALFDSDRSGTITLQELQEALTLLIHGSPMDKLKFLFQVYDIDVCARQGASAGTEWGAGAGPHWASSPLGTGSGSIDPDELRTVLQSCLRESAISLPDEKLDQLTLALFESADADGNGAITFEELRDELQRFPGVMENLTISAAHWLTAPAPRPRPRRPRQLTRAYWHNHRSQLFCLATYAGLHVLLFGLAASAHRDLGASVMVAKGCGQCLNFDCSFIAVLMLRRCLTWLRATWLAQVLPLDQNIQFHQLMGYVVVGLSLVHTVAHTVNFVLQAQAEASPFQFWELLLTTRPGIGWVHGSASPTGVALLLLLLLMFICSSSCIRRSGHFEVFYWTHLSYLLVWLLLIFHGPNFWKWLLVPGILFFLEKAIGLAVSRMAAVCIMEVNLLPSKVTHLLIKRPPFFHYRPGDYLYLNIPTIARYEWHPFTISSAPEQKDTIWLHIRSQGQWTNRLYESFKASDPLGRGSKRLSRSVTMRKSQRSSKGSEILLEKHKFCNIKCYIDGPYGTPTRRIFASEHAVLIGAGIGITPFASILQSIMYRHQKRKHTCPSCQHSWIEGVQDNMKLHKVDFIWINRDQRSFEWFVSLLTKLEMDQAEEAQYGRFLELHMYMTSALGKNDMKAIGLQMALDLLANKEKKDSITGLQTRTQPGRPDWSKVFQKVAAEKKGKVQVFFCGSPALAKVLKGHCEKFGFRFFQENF

[11] = A549 cell viability effects, profiling panel, calcein-AM fluorescence, 48 h, basal (AID 1162); details: higher = more signal; note: test concentration not given here
[12] = adipocyte viability effects, profiling panel, cell-based, 3T3-L1 adipocytes, calcein-AM fluorescence, 48 h, basal (AID 1163); details: 3T3-L1 adipocytes viability, higher = more signal; note: test concentration not given here
[13] = HepG2 cell viability effects, profiling panel, calcein-AM fluorescence, 48 h, basal (AID 1164); details: higher = more signal; note: test concentration not given here
[14] = MM1S cell viability effects, profiling panel, calcein-AM fluorescence, 48 h, basal (AID 1165); details: higher = more signal;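 note: viability of MM1S multiple myeloma cells under basal unstimulated conditions; test concentration not given here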
[15] = basal RPMI8226 viability, no added stimulus, profiling panel, cell-based, calcein-AM fluorescence, 48 h, PK04 Diversity Set (AID 1166); details: RPMI8226 myeloma viability, higher = more signal;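 note: cells grown under basal conditions without added stimulus; test concentration not given here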
[16] = basal HepG2 mitochondrial membrane potential changes, profiling panel, cell-based, JC-1 fluorescence, 24 h, 100 nL compound (AID 1167); details: higher = more signal; note: test concentration not given here
[17] = basal 3T3-L1 adipocyte mitochondrial potential changes, profiling panel, cell-based, JC-1 fluorescence, 3T3-L1 adipocytes, 24 h, 100 nL compound (AID 1168); details: JC-1 mitochondrial fluorescence, higher = more signal, called active from +8 up or from −8 down; note: test concentration not given here
[18] = basal RPMI8226 mitochondrial membrane potential changes, profiling panel, cell-based, JC-1 fluorescence, 24 h, 100 nL compound (AID 1169); details: RPMI8226 myeloma, JC-1 mitochondrial potential fluorescence, higher = more signal; note: test concentration not given here
[19] = basal MM1S mitochondrial membrane potential changes, profiling panel, cell-based, JC-1 fluorescence, 24 h, 100 nL compound (AID 1170); details: higher = more signal; note: test concentration not given here
[20] = A549 lung cancer cell viability effects, profiling panel, resazurin fluorescence, 24 h, PK04 Diversity Set (AID 1171); details: higher = more signal, called active from +8 up or from −8 down; note: test concentration not given here

Row | Structure (SMILES) | z-score [1] | composite z-score [2] | z-score [3] | z-score [4] | z-score [5] | z-score [6] | z-score [7] | z-score [8] | z-score [9] | z-score [10] | z-score [11] | z-score [12] | z-score [13] | z-score [14] | z-score [15] | z-score [16] | z-score [17] | z-score [18] | z-score [19] | z-score [20]
1 | CC(C)CON=C1C[C@@H](O)[C@@H](O)[C@@H]2[C@@H]3C(=O)N(c4cccc(Oc5ccccc5)c4)C(=O)[C@@H]3CC[C@H]12 | 0.525 (inactive) | -0.298 | -0.436 (inactive) | 0.0644 (inactive) | 0.388 (inactive) | 0.158 (inactive) | -0.157 | -0.831 (inactive) | 0.11 (inactive) | -0.144 | 0.259 | 0.425 | -0.641 | 0.957 | -0.0145 | 1.34 | 0.461 (inactive) | 0.288 | -0.309 | -0.0819 (inactive)
2 | C=CCN(CCCC)C(=O)C(c1cccs1)N(CCOCCO)C(=O)/C=C\C(=O)O (stereo not given) | 1.59 (inactive) and 1.84 (inactive) | -0.275 and -0.127 | -0.0592 (inactive) and -0.28 (inactive) | -0.832 (inactive) and -0.75 (inactive) | -0.114 (inactive) and 0.0221 (inactive) | -1.22 (inactive) and -1.27 (inactive) | 1.05 and 1.65 | 0.0943 (inactive) and 0.209 (inactive) | -0.73 (inactive) and -0.71 (inactive) | 0.465 and -0.0314 | 1.12 and 0.149 | 0.185 and -0.242 | 0.914 and 0.824 | 1.04 and 1.56 | 1.05 and -0.0726 | 0.644 and 1.03 | 0.713 (inactive) and 0.0219 (inactive) | 0.835 and 0.00316 | -1.11 and -0.822 | -0.557 (inactive) and -0.469 (inactive)
3 | C[C@@H]1CC[C@H]2C(=O)O[C@H](CN=[N+]=[N-])CN2[C@H]1c1ccc(Br)cc1 | -1.87 (inactive) and -0.609 (inactive) | 0.0457 and -0.284 | -0.1 (inactive) and 2.08 (inactive) | 0.23 (inactive) and 1.03 (inactive) | 0.124 (inactive) and 0.564 (inactive) | -0.12 (inactive) and 0.491 (inactive) | -0.524 and -0.466 | 0.993 (inactive) and 0.995 (inactive) | -0.0537 (inactive) and -0.184 (inactive) | -0.124 and 0.779 | -2.47 and 0.677 | -0.805 and -0.0793 | -2.75 and -0.113 | -3.4 and -0.0115 | -3.07 and 0.163 | -2.47 and 0.365 | -0.136 (inactive) and 0.265 (inactive) | -0.867 and 0.0245 | -1.02 and 0.242 | -0.854 (inactive) and 0.459 (inactive)
4 | O=C1[C@H]2[C@H]3[C@H](O)[C@H](O)CC(=NOCc4ccccc4)[C@H]3CC[C@H]2C(=O)N1Cc1ccccc1 | -0.925 (inactive) | 0.0037 | 5.58 (inactive) | 0.42 (inactive) | 0.224 (inactive) | -0.456 (inactive) | 0.741 | -1.14 (inactive) | -2.92 (inactive) | -2.42 | -0.85 | 1.18 | -0.977 | -0.695 | -1.69 | 1.09 | -0.0708 (inactive) | 0.00736 | -1.48 | 0.51 (inactive)
5 | COC(=O)c1c2oc(c1C(=O)OC)C(=O)N[C@@H](Cc1ccccc1)Cn1cc(nn1)C1(CCCCC1)NC(=O)N[C@H](CO)CC2 | 2.62 (inactive) and 1.74 (inactive) | 0.391 and 0.0455 | 1.36 (inactive) and 4.41 (inactive) | 0.431 (inactive) and 1.49 (inactive) | 0.557 (inactive) and 0.593 (inactive) | 0.454 (inactive) and 0.801 (inactive) | 0.427 and 0.173 | 0.432 (inactive) and 0.428 (inactive) | 1.67 (inactive) and -1.49 (inactive) | 0.922 and -2.52 | 2.13 and 1.06 | -0.29 and 0.184 | 0.893 and 0.0236 | 0.434 and -0.392 | 1.51 and -1.13 | 1.09 and 4.63 | 0.354 (inactive) and -0.852 (inactive) | -0.0874 and -0.0745 | 0.559 and -0.594 | 0.976 (inactive) and 1.37 (inactive)
6 | C=CC[C@@H](O)c1ccc(O)c(F)c1 | -0.024 (inactive) and 1.7 (inactive) | -0.216 and -0.0449 | 0.92 (inactive) and -0.126 (inactive) | 0.574 (inactive) and -1.54 (inactive) | -0.0619 (inactive) and -1.38 (inactive) | 0.476 (inactive) and -2.12 (inactive) | 0.0996 and 0.266 | -0.896 (inactive) and -0.237 (inactive) | -1.46 (inactive) and 0.42 (inactive) | -0.436 and 0.271 | -0.562 and 0.575 | 0.207 and 0.747 | -0.804 and -0.172 | -1.11 and 1.1 | -0.508 and -1.15 | -1.48 and -0.00596 | -1.3 (inactive) and 1.47 (inactive) | 0.345 and 0.642 | -0.347 and 1.29 | -0.694 (inactive) and 0.0466 (inactive)
7 | C=CC[C@@H](O)c1ccc(OCCO)cc1 | 1.23 (inactive) and 1.38 (inactive) | -0.259 and -0.191 | 3.24 (inactive) and 1.36 (inactive) | -0.971 (inactive) and -1.24 (inactive) | -0.904 (inactive) and -0.902 (inactive) | -2.02 (inactive) and -2.07 (inactive) | 2.74 and 0.965 | -0.976 (inactive) and -0.495 (inactive) | -0.354 (inactive) and -0.393 (inactive) | -1.22 and -0.2 | 0.589 and 0.923 | -0.0396 and 0.764 | 1.22 and 0.876 | 1.17 and 1.23 | 0.834 and -1.19 | 1.28 and 1.15 | -0.53 (inactive) and 0.676 (inactive) | 0.871 and 0.81 | 0.00142 and 1.08 | -0.707 (inactive) and -0.779 (inactive)
